Screening results (PubChem BioAssay)
Shown are actives, neighbours in structure and some others; about 4.1% of the full set was active somewhere.
MazF activator – increases E. coli MazEF RNase cleavage of RNA; 0.32% of 350,000 active; AID 504720; FAM/BHQ RNA-DNA oligo cleavage fluorescence, 5 h; activation, % at 20 µM; P0AE70; in the data active = activation above about 50%
Target sequence (P0AE70 whole entry, looked up): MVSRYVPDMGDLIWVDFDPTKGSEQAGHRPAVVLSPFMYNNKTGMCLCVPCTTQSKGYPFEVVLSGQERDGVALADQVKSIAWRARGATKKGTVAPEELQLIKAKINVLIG
Autofluor counter – flagged as autofluorescent in microsphere protease counterscreen; compound autofluorescence counterscreen, microsphere flow cytometry; stronger effect = higher value; fluorescence intensity (concentration not given with the values); 3.1% of 360,000 active; in the data active = fluorescence intensity above about 16000; inconclusive = no clear call, values can overlap the other calls
DUSP3 inh – inhibitors of human VHR1 phosphatase (DUSP3); P51452; inhibition, % at 13.3 µM; recombinant VHR phosphatase, pNPP absorbance; 0.52% of 290,000 active; in the data active = inhibition above about 50%
Target sequence (P51452 whole entry, looked up): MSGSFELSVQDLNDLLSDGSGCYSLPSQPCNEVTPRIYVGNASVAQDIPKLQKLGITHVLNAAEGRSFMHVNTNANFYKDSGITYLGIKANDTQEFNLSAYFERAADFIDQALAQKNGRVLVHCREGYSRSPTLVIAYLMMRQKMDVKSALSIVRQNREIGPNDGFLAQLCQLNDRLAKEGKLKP
BoNT F protease – inhibitors of Botulinum neurotoxin F light chain protease; Multiplex microsphere protease cleavage assay, flow cytometry; inhibition, % at 10 µM; 0.22% of 360,000 active; AID 588497; in the data active = inhibition above about 35%, passing the limit was not always enough; inconclusive = no clear call, values can overlap the other calls; also: plate controls were buffer without enzyme for full effect and enzyme alone for no effect
BoNT-A LC inh2 – blocks Botulinum neurotoxin A light chain protease | multiplex microsphere protease substrate cleavage, flow cytometry | inhibition, % at 10 µM | 0.17% of 360,000 active | AID 588499; also: plate controls were buffer without enzyme for full effect and enzyme alone for no effect
Anthrax LF prot – inhibitors of Bacillus anthracis lethal factor protease; P15917; multiplex microsphere protease cleavage assay, LF; inhibition, % at 10 µM; 0.12% of 360,000 active; also: plate controls were buffer without enzyme for full effect and enzyme alone for no effect
Numbers without * were called inactive; i = inactive; ? = inconclusive; . = no result shown. Rule as the data show it, unless noted: active = inhibition above about 30%; inconclusive = no clear call, values can overlap the other calls; inactive = below that.

SMILES	MazF activator	Autofluor counter	DUSP3 inh	BoNT F protease	BoNT-A LC inh2	Anthrax LF prot
COc1cccc(CN(C)C(=O)CN2C(=O)NC(c3ccccc3)(c3ccccc3)C2=O)c1OC	6	3083	.	2	0	2
Cc1cc(C)c(NC2=NS(=O)(=O)c3ccccc32)c(C)c1	-5	22474*	-16	1	?	-3
CC(C)NC(=S)N/N=C1\CCCCC1C1CCCCC1 (stereo not drawn)	1	22179*	2	1	?	0
COCCNC(=O)c1cc2c(c(-c3cccc(-c4cc5ccccc5o4)c3)n1)[C@@H](CCO)N(S(=O)C(C)(C)C)C2 (stereo partly drawn)	.	6002	.	-22	-1	-4
COc1ccc(CCC(=O)Nc2ccc(Cn3ccnc3)cc2)cc1	10	4211	22	?	2	-2
COc1cccc(CNC(=O)CCS(=O)(=O)c2ccc3c(c2)CC(C)N3C(=O)C2CC2)c1 (stereo not drawn)	-4	5255	21	12	3	-2
COC(=O)c1ccc(C2C(C(=O)OCC(C)C)=C(C)N=C3SCCC(=O)N32)cc1 (stereo not drawn)	-3	22462*	22	-1	0	-3
CN(C)c1nc2n(c(=O)n1)CCS2	3	3435	14	-6	0	-3
Cc1cccn2cc(CNc3ccccc3)nc12	-11	20732*	17	-6	-1	-2
COc1cc(CCN(C(=O)c2cc3ccccc3[nH]2)C(c2ccccn2)c2nc3ccccc3[nH]2)cc(OC)c1 (stereo not drawn)	.	4265	.	-2	-1	0
Cc1ccc(C)c(-c2ccc(=O)n(Cc3cccc(Br)c3)n2)c1	-3	3405	53*	13	-3	10
Cc1ccc(S(=O)(=O)c2nc(C)oc2N2CCOCC2)cc1	8	4543	24	-6	0	2
CCCCNc1c2c3c(cccc3n(C)c1=O)C(=O)c1ccccc1-2	i	8728	22	50*	74*	56*
COC(=O)c1nnn(CC(=O)NC(=O)Nc2cccc(Cl)c2C)c1C(=O)OC	6	4934	51*	-8	-1	-10
c1ccc(Cc2c(C3CCCCC3)nc3c4ccccc4ccn23)cc1	.	4327	.	-6	0	-6
COc1cccc(-c2nc(CS(=O)(=O)CC(=O)NCCCN3CC(C)CC(C)C3)c(C)o2)c1 (stereo not drawn)	8	4906	106	0	-2	-2
Cc1cccc(NS(=O)(=O)c2ccc(C)c(C(=O)NC3CCN(Cc4ccccc4)CC3)c2)c1	-51	30942*	.	18	9	3
O=C(C[C@H]1C[C@H](C(=O)N2CCOCC2)[C@@]2(CCC3CCCC3)c3[nH]c4ccc(Cl)cc4c3CCN2C1=O)NCCCn1ccnc1	22	3725	.	-3	0	4
COC(=O)c1nn(-c2ccc(OC)cc2)c(=O)cc1Oc1cccc(Cl)c1	4	20164*	10	-4	?	0
O=C(COC(=O)c1ccc(Br)o1)c1ccc(S(=O)(=O)N2CCCCC2)cc1	8	?	.	2	3	3
COc1ccc(C(c2nnnn2Cc2ccccc2)N2CCN(c3ccccc3)CC2)cc1 (stereo not drawn)	-1	2883	7	-14	-1	-4
Cc1ccc(N2C(=O)NC(=O)C3(Cc4ccccc4N4CCCC43)C2=O)cc1 (stereo not drawn)	-2	19892*	-5	2	?	2
CCOC(=O)N1CC=C2C(C#N)=C(N)C(C#N)(C#N)[C@H](c3ccc(OCC)c(OCC)c3)[C@H]2C1	-5	20898*	18	-3	-2	0
O=C(Cc1ccc(Br)cc1)N/N=C/c1cccnc1	0	6074	10	4	-2	-2
O=C(NCc1ccccc1)NC1(C(=O)Nc2ccc3c(c2)OCCO3)CCCCC1	7	22030*	10	6	3	0
SMILES	MazF activator	Autofluor counter	DUSP3 inh	BoNT F protease	BoNT-A LC inh2	Anthrax LF prot
CCOc1ccc(-c2nn(-c3ccccc3)cc2/C=C2\SC(=S)N(Cc3ccco3)C2=O)cc1	-41	2009	17	6	37*	14
CCOC(=O)/C=C1\CC(=O)Nc2cc(C)c(C)cc2N1	-15	20731*	-18	-2	-2	-1
Cc1ccc(NC(=O)Cn2nnc(C(=O)NCc3cccs3)c2N)cc1F	6	5140	10	0	0	-1
CCOC(=O)CNC(=O)c1sc2ncnc(N3CCc4ccccc4C3)c2c1C	1	19828*	0	11	7	5
Cc1ccc(C(=O)Nc2c3c(nn2C(C)(C)C)CS(=O)(=O)C3)cc1C	-2	20652*	10	-2	-2	-1
CCOc1cc(NC(=S)Nc2cccc(OC)c2)c(OCC)cc1NC(=O)C1CC1	9	23099*	31	-3	-1	-2
CCCCn1nnnc1NCc1cc(OC)c(OC)cc1OC	7	16650*	22	0	0	0
O=C(O)CSCNC(=O)C12CC3CC(CC(C3)C1)C2	5	16463*	21	-4	-1	-4
COc1cc2c3nnc(-c4ccccc4)c-3cn(Cc3ccccc3F)c2cc1OC	734*	.	16	.	.	.
CCCn1nc(C(=O)NCC2COc3ccccc3O2)c2ccccc2c1=O (stereo not drawn)	-2	3681	.	4	0	2
CCCCOC(=O)Nc1cc(OC)c(Cl)cc1OC	1	23042*	-14	0	1	-2
COc1ccc(-c2nnc3c4ccccc4c(C)nn23)cc1	5	22622*	3	-1	-1	-2
O=[N+]([O-])c1cc(F)c(N2CCCCCC2)cc1N1CCNCC1	10	2519	8	-19	0	-4
C[C@H]1CN=C(N(C)C)N1CCCC1CCCCC1	3	4257	.	-10	-1	-6
CCOC(=O)c1ccc(NC(=O)C2CCCN(S(=O)(=O)c3ccc(F)cc3)C2)cc1 (stereo not drawn)	-2	24696*	18	-4	-1	0
C[C@H]1CN([C@@H](C)CO)C(=O)Cc2cc(NC(=O)CCC(F)(F)F)ccc2O[C@H]1CN(C)CC1CC1	7	4334	.	-11	0	0
COc1ccc(OC(=O)CCCN2C(=O)c3ccccc3C2=O)cc1	-3	24000*	-1	-3	-3	-4
Cc1ccc(-c2ccc(SCC(=O)Nc3cc(C)on3)nn2)cc1	-3	3236	10	3	0	1
O=C(c1cccnc1)N1CCCc2ccccc21	-3	20718*	13	-2	0	-2
CC1(C(=O)NC2CCCCC2)CCC(=O)N1Cc1cccs1 (stereo not drawn)	6	5138	11	-3	0	3
O=C(Cc1ncn[nH]1)NCCc1ccccc1	4	4842	-20	-13	-2	-4
COc1cccc(N2CCN(Cc3ccc(Cl)cc3)CC2)c1	-11	10809	-3	-14	0	-8
O=C(CNC(=O)c1ccc(S(=O)(=O)N2CCCC2)cc1)N/N=C/c1ccc(Cl)cc1	5	9154	-4	-8	-1	1
